For 28 compounds, max response results are on record in PubChem BioAssay (NCATS).

“And” between values parts separate entries of the source, which are not always exact repeats. Identical values can stand only once. Inconclusive results are not listed. The source made the active and inactive calls. Calls come from the whole dose curve; as a rule, active = well fitted inhibition curve with a large enough effect; inconclusive = small, poorly fitted or top-dose-only effect; inactive = flat fitted curve, though single readings scatter. Where a SMILES comes first, the peptide text is derived from it. Bridges are numbered along the chain shown (N, C = ends). [ ]: non-standard residue; d: D form. The star is where a group is joined. X1 = CC[C@@H](C)[C@@H](N)C1=N[C@H](C(=O)*)CS1; d(aIle) = CC[C@H](C)[C@@H](N)C(=O)O; dOrn = NCCC[C@@H](N)C(=O)O
% is set by controls: 0 for no effect and ±100 for the full control effect.

This assay relates to KB-3-1. Put plainly: Cytotoxic Profiling of Annotated Libraries Using Quantitative High-Throughput Screening (AID 1296008). Note: nearly all actives have a fitted effect of over 60% in size. To be noted: Five cell lines viability, CellTiter-Glo ATP luminescence, 48-72 h; max response: hits give low values. The gist of the method:
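Cells exposed to compounds for 48 or 72 hr at 37 degrees Celsius. Viability read as ATP-coupled luminescence with CellTiter-Glo after 10 min at room temperature.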
On the technique in general: ATP-based viability assays read luminescence as a measure of living cells.
As to `C[C@H](NCCc1ccc(O)cc1)[C@H](O)c1ccc(O)cc1`, the max response is -13.6% (inactive).
In the case of `C[S+](C)CCC(N)C(=O)O` (stereo not drawn) it was 3.56% (inactive); in that of `O=C(NNCS(=O)(=O)O)c1ccncc1`, -1.07% (inactive); in that of `O=C(O[C@H]1CN2CCC1CC2)N1CCc2ccccc2[C@@H]1c1ccccc1`, 8.58% (inactive).
In the case of `COc1ccccc1N1CCN(CCCC(=O)c2ccc(F)cc2)CC1` it was -4.67% (inactive); in that of `C=CCOc1ccc(CC(=O)O)cc1Cl`, 11.1% (inactive).
`CCCCCCCCCCCCCCCCCCOCC(COP(=O)([O-])OCC[N+](C)(C)C)OC` (stereo not drawn): the max response was 0.811% (inactive).
In the case of `O=C1[O][Bi][O]c2ccccc21`, the max response was -7.6% (inactive).
Regarding `C[C@]12CC[C@@H]3c4ccc(O)cc4CC[C@H]3[C@@H]1CC[C@@H]2OP(=O)(O)O`, the max response is -26.5% (inactive).
On to `O=C(c1cc2ccccc2o1)N1CCN(Cc2ccccc2)CC1`, for which the max response was -3.18% (inactive).
In the case of `O=C1C2CC3CC1CC(O)(C3)C2` it was 2.59% (inactive); in that of `NCC(O)CC(=O)O` (stereo not drawn), 3.49% (inactive).
In the case of `CC(C)(COP(=O)(O)OP(=O)(O)OC[C@H]1O[C@@H](n2cnc3c(N)ncnc32)[C@H](O)[C@@H]1OP(=O)(O)O)C(O)C(=O)NCCC(=O)NCCS` (stereo partly drawn) it was 7.71% (inactive); in that of `COc1ccc2c(=O)c(C)c(-c3ccccc3)oc2c1CN(C)C`, 2.73% (inactive).
In the case of `CCOC(=O)Oc1c(OC)cc(C(=O)O[C@@H]2C[C@@H]3CN4CCc5c([nH]c6cc(OC)ccc56)[C@H]4C[C@@H]3[C@H](C(=O)OC)[C@H]2OC)cc1OC` it was 3.08% (inactive); in that of `CN1CCN(C(c2ccccc2)c2ccc(Cl)cc2)CC1` (stereo not drawn), 0.99% (inactive); in that of `CC[C@H]1OC(=O)[C@H](C)[C@@H](O[C@H]2C[C@@](C)(OC)[C@@H](O)[C@H](C)O2)[C@H](C)[C@@H](O[C@@H]2O[C@H](C)C[C@H](N(C)C)[C@H]2O)[C@](C)(O)C[C@@H](C)CN(C)[C@H](C)[C@@H](O)[C@]1(C)O`, -8.69% (inactive).
As to `CC(C)NCC(O)COc1ccccc1-n1cccc1` (stereo not drawn), the max response was 24.4% (inactive).
For the compound `C[C@@H]1C/C=C/C=C/C=C/C=C/[C@H](O[C@@H]2O[C@H](C)[C@@H](O)[C@H](N)[C@@H]2O)C[C@@H]2O[C@](O)(C[C@@H](O)C[C@H]3O[C@@H]3/C=C/C(=O)O1)C[C@H](O)[C@H]2C(=O)O`, the max response is 3.94% (inactive).
Turning to `CC/C(=C(/CC)c1ccc(OP(=O)(O)O)cc1)c1ccc(OP(=O)(O)O)cc1`, the max response is -7.92% (inactive).
The figure for `CC(C)[C@@H]1CC[C@@H](C)C[C@H]1O` is -7.15% (inactive); for `NC(=O)c1ccc[n+]([C@@H]2O[C@H](COP(=O)([O-])OP(=O)(O)OC[C@H]3O[C@@H](n4cnc5c(N)ncnc54)[C@H](O)[C@@H]3O)[C@@H](O)[C@H]2O)c1` it is -2.72% (inactive).
Regarding `Cn1nnnc1SCC1=C(C(=O)O)N2C(=O)[C@@H](NC(=O)[C@H](O)c3ccccc3)[C@H]2SC1`, the max response is 8.48% (inactive).
For `O=C(O)C1=C(CSc2nnnn2CS(=O)(=O)O)CS[C@@H]2[C@H](NC(=O)[C@H](O)c3ccccc3)C(=O)N12`, the max response is 3.59% (inactive).
In the case of `CC(/C=C/C=C(\C)C(=O)O[C@@H]1O[C@H](CO[C@@H]2O[C@H](CO)[C@@H](O)[C@H](O)[C@H]2O)[C@@H](O)[C@H](O)[C@H]1O)=C\C=C\C=C(C)\C=C\C=C(/C)C(=O)O[C@@H]1O[C@H](CO[C@@H]2O[C@H](CO)[C@@H](O)[C@H](O)[C@H]2O)[C@@H](O)[C@H](O)[C@H]1O` it was 1.72% (inactive); in that of `CCOc1ccc(S(=O)(=O)O)c2cccnc12`, 5.36% (inactive).
The figure for `CC[C@@H](C)[C@@H](N)C1=N[C@H](C(=O)N[C@@H](CC(C)C)C(=O)N[C@@H](CCC(=O)O)C(=O)N[C@@H](C(=O)N[C@@H]2CCCCNC(=O)[C@@H](CC(N)=O)NC(=O)[C@@H](CC(=O)O)NC(=O)[C@@H](Cc3cnc[nH]3)NC(=O)[C@@H](Cc3ccccc3)NC(=O)[C@@H]([C@H](C)CC)NC(=O)[C@@H](CCCN)NC2=O)[C@@H](C)CC)CS1` (X1-LE[d(aIle)][dK][dOrn][dI][dF][dH][dD][dN]; lactam 4-C) is 3.54% (inactive) and -18.2% (inactive); for `C=C1CC[C@H](O)CC1=C/C=C1\CCC[C@]2(C)[C@@H]([C@H](C)CC[C@@H](O)C(C)(C)O)CC[C@@H]12` it is 6.41% (inactive).
